# From ChEMBL document CHEMBL1157539, “Thousands of chemical starting points for antimalarial lead identification” (Nature, 2010)
# How the values were obtained:
# Format in all cases: functional
# [1] = tested on: Plasmodium falciparum; test: GSK_TCMDC: Inhibition of Plasmodium falciparum 3D7 in whole red blood cells, using parasite LDH activity as an index of growth. Test compounds present at 2uM
# [2] = tested on: Plasmodium falciparum; test: GSK_TCMDC: Inhibition of Plasmodium falciparum Dd2 in whole red blood cells, using parasite LDH activity as an index of growth. Test compounds present at 2uM
# [3] = tested on: HepG2; test: GSK_TCMDC: Percent inhibition of human HepG2 cell line. Test compounds present at 10uM.
SMILES,Inhibition [1] [%],Inhibition [2] [%],Inhibition [3] [%]
Cc1cc(C)n2nc(C(=O)Nc3cc(C(F)(F)F)ccc3N3CCOCC3)nc2n1,94,91,2
O=C(NC1CCN(Cc2ccccc2)CC1)c1ccc(-c2nc3cc4ccccc4cc3[nH]2)s1,99,25,13
CCCN(CCC)S(=O)(=O)c1ccc(C(=O)N2CCC(C(=O)OCC)CC2)cc1,98,41,26
O=C(O)C(F)(F)F.OCC1CCN(Cc2cccc(-c3ccc(-c4nc5cc(C(F)(F)F)ccc5[nH]4)cc3)c2)CC1,100,95,25
Cc1cccc2nc(-c3ccc(-c4cccc(CNCC5CCCO5)c4)cc3)[nH]c12.O=C(O)C(F)(F)F (stereo not drawn),100,50,18
COc1ccccc1-c1cccc(Nc2c(Nc3ccc(Cl)cc3)c(=O)c2=O)c1,81,47,20
CCCc1cc(=O)oc2cc(OC)c(C(=O)CC(C)C)c(OC)c12,81,67,3
O=C1C2C3SC(c4c3ccc3ccccc43)C2C(=O)N1c1ccccc1 (stereo not drawn),96,7,0
COc1c(C2CCN(CCCCNC(=O)c3cccc(-c4ccc(C(F)(F)F)cc4)c3)CC2)ccc2c1CCCC2,92,45,50
O=C(/C=C/C=C/c1ccc(Cl)c(Cl)c1)NCCCCCN1CCCC2CCCCC21 (stereo not drawn),91,48,41
O=C(Nc1ccc(N2CCN(C(=O)/C=C/c3ccccc3)CC2)c(Cl)c1)c1ccc([N+](=O)[O-])o1,97,90,98
